# Laboratory results as given in PubChem BioAssay AID488969 (Vanderbilt High Throughput Screening Facility, 2010).
# In all, about 110,000 compounds were measured (“z-score”: median about -0.1, highest 2% from about 2 on). The sample as a whole holds a higher share of the highest values than the screen did. Calls of active or inactive are those of the source.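 The calls were made as follows: active = z-score in the third read window above 3 or below -3; inactive = the rest.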
# Target: Metabotropic glutamate receptor 8 (Rattus norvegicus) (UniProt P70579)
# Assay: mGluR8 Gi/Go-coupled signaling modulation – cell-based, rat, thallium flux, HTS, primary screen (AID 488969)
# Conditions: HEK293 rat mGluR8, GIRK (G protein-gated inwardly rectifying potassium channel) thallium flux, FluoZin2; at 10 µM; stronger effect = higher value; submaximal glutamate (EC20) added with thallium
# Sequence of Metabotropic glutamate receptor 8 (Rattus norvegicus) (P70579 whole entry, looked up): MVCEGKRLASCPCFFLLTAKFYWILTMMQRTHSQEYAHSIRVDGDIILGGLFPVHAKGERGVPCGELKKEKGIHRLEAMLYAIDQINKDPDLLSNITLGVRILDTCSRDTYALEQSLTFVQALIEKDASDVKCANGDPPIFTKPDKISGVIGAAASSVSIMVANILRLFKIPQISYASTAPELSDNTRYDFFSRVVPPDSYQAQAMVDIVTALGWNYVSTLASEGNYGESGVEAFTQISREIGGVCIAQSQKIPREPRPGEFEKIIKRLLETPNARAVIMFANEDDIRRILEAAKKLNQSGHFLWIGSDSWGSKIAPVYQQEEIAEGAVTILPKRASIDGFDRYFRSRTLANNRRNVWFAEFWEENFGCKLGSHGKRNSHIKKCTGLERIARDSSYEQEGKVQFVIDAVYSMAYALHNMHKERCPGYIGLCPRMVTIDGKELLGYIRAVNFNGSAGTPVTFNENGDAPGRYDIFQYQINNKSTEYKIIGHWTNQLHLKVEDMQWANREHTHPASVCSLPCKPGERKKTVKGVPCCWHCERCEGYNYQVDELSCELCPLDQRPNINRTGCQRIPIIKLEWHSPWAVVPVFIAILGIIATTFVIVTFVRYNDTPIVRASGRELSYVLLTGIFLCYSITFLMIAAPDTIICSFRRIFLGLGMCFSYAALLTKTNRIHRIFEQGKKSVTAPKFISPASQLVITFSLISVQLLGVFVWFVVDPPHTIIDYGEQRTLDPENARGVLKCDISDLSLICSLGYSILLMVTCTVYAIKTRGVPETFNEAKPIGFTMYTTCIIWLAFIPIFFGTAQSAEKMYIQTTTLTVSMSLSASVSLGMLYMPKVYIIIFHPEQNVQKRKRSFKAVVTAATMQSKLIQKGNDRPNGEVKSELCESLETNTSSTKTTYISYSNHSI
row,Structure (SMILES),z-score
1,C=CCN1C(=O)C2C(C(=O)NC3CCCCC3)C3C=CC2(O3)C1C(=O)NC1CCCC1 (stereo unspecified),-0.014
2,O=C(Nc1ccc2c(c1)OCCO2)C1CCC1,0.045
3,Cc1ccc([N+](=O)[O-])cc1N/C=C/C(=O)c1ccco1,-0.039
4,Nc1[nH]n2c(=O)c3c(nc2c1N=Nc1ccc(Cl)cc1)CCCC3,-1.09
5,c1ccc(COc2ccc(OCCCCN3CCCCC3)cc2)cc1,2.79
6,CC12CC(c3ccccc3O1)N(C(=O)c1ccco1)C(=S)N2c1ccc(F)cc1 (stereo unspecified),-0.812
7,CN(Cc1ccccc1)c1ccc(N2C(=O)CCCC2=O)cc1[N+](=O)[O-],-0.202
8,CC(=O)C1=C(C)NC(SCc2cccc3ccccc23)=C(C#N)C1c1ccco1 (stereo unspecified),0.063
9,COc1ccc(C(=O)Nc2ccc(S(=O)(=O)NCc3ccco3)cc2)cc1OC,3.13 (active)
10,CN(C)CCCNS(=O)(=O)c1ccc(N2CCC(c3ccc(Cl)cc3)=N2)cc1,2.59
11,COc1cc2cc(C#N)c(SCC(=O)N3CCOCC3)nc2cc1OC,0.593
12,CCc1ccc(CNc2ccc(N3CCN(C(C)=O)CC3)cc2)cc1,0.968
13,CC(C)=C1C2CCC1C1C(=O)N(c3nc(-c4ccc(C(C)C)cc4)c(C)s3)C(=O)C21 (stereo unspecified),-0.0235
14,COc1cccc(C(C(=O)NC2CCCC2)N(Cc2ccco2)C(=O)c2ccco2)c1OC (stereo unspecified),-0.188
15,Cc1cc2oc(C(=O)N(Cc3ccccc3)C3CCS(=O)(=O)C3)cc(=O)c2cc1Cl (stereo unspecified),-0.141
16,N#Cc1ccc(OCC(=O)N/N=C2\CCc3ccccc32)cc1,-0.239
17,COc1ccccc1S(=O)(=O)Nc1cccc(-c2nnc3n2CCCCC3)c1,-0.163
18,CC1(C)CC(NS(=O)(=O)c2ccc(S(=O)(=O)N3CCOCC3)cc2)CCO1 (stereo unspecified),2.05
19,CCC(=O)n1nc(-c2cccnc2)nc1NCc1ccc(OC)cc1,-5.08 (active)
20,O=c1[nH]c2ccccc2n1CCC1CCCCC1,5.05 (active)
21,CCOC(=O)CSc1n[nH]c(NC(=O)c2cccc(C(F)(F)F)c2)n1,-0.122
22,Cc1ccc(-n2nnnc2SCC(=O)Nc2cccc(NC(=O)c3ccco3)c2)cc1C,1.39
23,CCNC(=O)COC(=O)C1C(C(=O)OCC)=C(C)NC(C)=C1C(=O)OCC,-0.145
24,COc1cc(C2Nn3c(nnc3-c3ccccc3OC)S2)ccc1O (stereo unspecified),-0.0272
25,COc1ccc2sc3ccccc3c(=O)c2c1,-0.213

row,Structure (SMILES),z-score
1,COc1ccc(OC)c(-n2c(-c3cnccn3)n[nH]c2=S)c1,-0.441
2,Cc1nc2cc(NC(=O)N3c4ccccc4CC3C)ccc2n1C (stereo unspecified),-0.544
3,COc1cc(OC)c(NC(=O)c2cccc(F)c2)cc1Cl,-0.155
4,Cc1cccc(C(=O)N2CCN(Cc3ccc4c(c3)OCO4)CC2)c1,-0.0762
5,CN(C)CCCN1C(=O)C(=O)/C(=C(/O)c2ccncc2)C1c1cccc(Br)c1 (stereo unspecified),-0.318
6,O=c1cc(CSc2nnc(-c3ccccc3)o2)c2ccccc2[nH]1,0.487
7,COCc1cc(=O)[nH]c(Nc2nc(C)c3ccccc3n2)n1,-0.43
8,CC(=O)Nc1ccc(S(=O)(=O)N(C)CC(=O)OCC(=O)Nc2cccnc2Cl)cc1,-0.172
9,Cc1ccc(C)c(NC(=S)c2nc3ccccc3s2)c1,8.98 (active)
10,Cc1ccc(OCc2nnc(SCC(=O)c3cccs3)n2-c2ccccc2)cc1C,0.316
11,O=C(c1ccco1)N1CCN(c2ccc(Cl)c(Cl)c2)CC1,-0.938
12,CCCNC(=O)Cn1cnc2sc(C(=O)N3CCCC(C(=O)OCC)C3)c(C)c2c1=O (stereo unspecified),-1.05
13,COc1ccccc1CC(=O)Nc1ccc(-c2noc(COc3ccc(Cl)c(C)c3)n2)cc1,-0.166
14,Cc1nccn1CC(O)Cn1c2ccccc2c2ccccc21 (stereo unspecified),2
15,CCC(C)n1c(SCc2ccc([N+](=O)[O-])cc2)nc2ccsc2c1=O (stereo unspecified),0.36
16,O=C(CN1CCOCCOCCOCCOCC1)Nc1ccccc1,0.356
17,C=C(C)CNC(=S)Nc1sc2c(c1C(=O)OCC)CC(C)(C)OC2,0.296
18,CCCn1c(SCc2nc(-c3cccs3)no2)nnc1-c1ccncc1,0.141
19,COc1ccc(CN2CCNC(=O)C2CC(=O)O)cc1OC (stereo unspecified),3.61 (active)
20,COc1ccc2oc(C(=O)C3CC3)c(N)c2c1,1.19
21,CCC(c1nnnn1Cc1ccccc1)N(Cc1ccco1)Cc1cc2cc(OC)ccc2[nH]c1=O (stereo unspecified),-0.0441
22,Cc1cccc(NC(=O)COC(=O)c2ccccc2-c2nc3ccccc3s2)c1C,-0.272
23,Cc1c(Cl)cnc(NC(=O)COC(=O)CCC(=O)c2cccs2)c1Cl,-0.28
24,CCN(CC)CCNC(=O)c1ccc(N2CCCCC2)c(NS(=O)(=O)c2ccc(C)cc2)c1,2.96
25,COc1ccc(-c2nc3c(c(=O)c4ccccc4n3C)c(=O)n2Cc2ccccc2)cc1,-0.433

row,Structure (SMILES),z-score
1,COc1ccc(-c2csc(NC(=O)C3CCCCN3S(=O)(=O)c3ccccc3)n2)cc1 (stereo unspecified),1.82
2,COC(=O)c1cc(=O)n(CCc2ccccc2F)c(=Nc2ccc(F)c(Cl)c2)s1,-0.11
3,COCCN1C(=O)C(=O)/C(=C(/O)c2ccc(S(=O)(=O)N3CCOCC3)cc2)C1c1ccc(C(C)C)cc1 (stereo unspecified),0.0253
4,Cn1cccc1/C=N/n1c(-c2ccc(Cl)cc2)n[nH]c1=S,1.03
5,CCOC(=O)c1cnc(SCC(=O)Nc2nnc(CC)s2)nc1N,0.763
6,OCCNCCCCOc1ccc(F)cc1,0.17
7,CC1(C)Cc2cccc(OCC(=O)Nc3cccnc3)c2O1,0.958
8,CS(=O)(=O)N(CC(N)=O)c1ccc2c(c1)OCO2,-0.00195
9,Nc1ccc(S(=O)(=O)N2CCCC2)cc1,-0.115
10,O=C(O)C1CC(=O)N(Cc2cccs2)C1 (stereo unspecified),0.254
11,O=C(Nc1nnc(CSCc2ccc(F)cc2)s1)c1cccc([N+](=O)[O-])c1,-0.37
12,Cc1ccc2[nH]c(=O)c(C(c3nnnn3C(C)(C)C)N3CCN(C(=O)c4ccco4)CC3)cc2c1 (stereo unspecified),-0.0115
13,COc1ccc(S(=O)(=O)N2CCN(C3Cc4ccccc4C3)CC2)cc1,-0.439
14,COc1cc(/C=C2\SC(=S)N(CC(=O)Nc3ccccn3)C2=O)cc(OC)c1OC,-0.0617
15,COc1ccc(NC(=O)CC(c2ccc(F)cc2)c2ccc(OC)cc2)cc1 (stereo unspecified),-0.576
16,CC(=O)Nc1ccc(OC(=O)c2cc3cc(Br)cc(Br)c3oc2=O)cc1,-0.128
17,Cc1cc(C)nc(NC(=O)c2ccc(C)c([N+](=O)[O-])c2)n1,-0.0674
18,NC(=S)NNC(=O)Nc1ccc(Cl)c(Cl)c1,0.243
19,C=CCOn1c(=O)c(-c2ccc(OC)c(OC)c2)[n+]([O-])c2ccccc21,-0.224
20,Cc1cccc(/C=N/n2c(-c3ccncc3)n[nH]c2=S)c1,-0.531
21,COc1ccc2c(Cl)c(C(=O)NCCCn3ccnc3)sc2c1,-0.0695
22,CS(=O)(=O)NCc1csc(-c2ccccc2)n1,2.26
23,Cc1cccc(-n2c(-c3csc4ccccc34)n[nH]c2=S)c1,2.62
24,O=C(COC(=O)c1cccc(N2C(=O)c3ccccc3C2=O)c1)Nc1ccccc1,5.13 (active)
25,O=C(O)c1ccccc1C(=O)Nc1n[nH]c(=S)s1,-0.153

row,Structure (SMILES),z-score
1,CC1CCCC(n2c(=S)[nH]c3ccccc3c2=O)C1C (stereo unspecified),9.07 (active)
2,COC(=O)C(CC(=O)c1ccc(Cl)cc1)c1ccc(C)cc1 (stereo unspecified),-0.155
3,COc1cccc(C(=O)CSc2nnnn2C)c1,-0.273
4,CC(C)OC(=O)CC12CN(C)CC(CC(=O)OC(C)C)(CN(C)C1)C2=O,0.458
5,CC(C)(C)S(=O)(=O)c1ccc(S(=O)(=O)C(C)(C)C)s1,2.32
6,CCCC(=O)NC(=S)Nc1cccc(Cl)c1N1CCCCC1,0.12
7,CC1=C(C(=O)OCC2CCCO2)C(c2ccc(C)o2)C2=C(CC(c3ccc(N(C)C)cc3)CC2=O)N1 (stereo unspecified),-0.22
8,CCc1ccc(NC(=S)NNC(=O)c2ccccc2OC(F)F)cc1,3.63 (active)
9,CCCCC(=O)Nc1ccc(NC(=O)C2CC2)nc1,0.252
10,CC(C)Cn1c(SCC(=O)N2CCCCC2)nc2ccccc2c1=O,-0.537
11,CCOC(=O)c1cccc(NC(=O)/C(=C\c2ccccc2)NC(=O)c2ccccc2Cl)c1,-0.208
12,Cc1nc2ccccn2c1C(=O)N/N=C/c1ccc2c(c1)OCO2,0.65
13,Cc1cccc(NC(=S)N/N=C/c2c[nH]c3ccccc23)c1,-0.0914
14,Cc1nc(SCC(=O)NCc2ccco2)c2c(C)c(C)sc2n1,-0.0392
15,Cc1ccccc1C(=O)Nc1nnc(-c2ccc(F)cc2)o1,-0.035
16,O=C(NC(=S)Nc1cc(C(F)(F)F)ccc1Cl)c1ccccc1,1.04
17,COc1ccc(CNC(=O)Cc2csc(Nc3nc(=S)[nH]c4ccccc34)n2)cc1,8.83 (active)
18,Cc1cc2cc(CN(CCN3CCOCC3)C(=O)Nc3ccccc3F)c(=O)[nH]c2cc1C,-0.536
19,CC12CC3CC(C)(C1)CC(C(=O)NC(=S)N1CCOCC1)(C3)C2,3.1 (active)
20,O=C(N/N=C/c1ccc([N+](=O)[O-])s1)c1ccncc1,-0.428
21,CSc1ncc(Cl)c(C(=O)NCc2ccc3c(c2)OCO3)n1,0.575
22,Cc1ccc(NC(=O)CCNC(=O)c2ccccc2Cl)cc1S(=O)(=O)N(C)C,-0.00648
23,COc1cccc(Nc2nc(C)cc(C)c2C#N)c1,-0.0986
24,CN(C(=O)COC(=O)C1CCN(S(=O)(=O)c2cccs2)CC1)C1CCS(=O)(=O)C1 (stereo unspecified),0.776
25,CCOC(=O)C1=C(C)N(C)C(=O)NC1c1cc2c(cc1Br)OCO2 (stereo unspecified),1.61

row,Structure (SMILES),z-score
1,COc1ccc(Cn2c(O)cc(=O)[nH]c2=O)cc1,0.277
2,CC1CN(C(=O)C2CCCCC2)C(C)CN1C(=O)C1CCCCC1 (stereo unspecified),11.1 (active)
3,C/C(CC1CC2=C(CC1(C)C)C(C)(C)CCC2)=N\NC(N)=S (stereo unspecified),0.599
4,O=C(NC(=S)Nc1ccc(Cl)cn1)C(c1ccccc1)c1ccccc1,0.284
5,CCC1CCCCN1C(=O)C1CC(c2cc(Cl)c(OC)cc2OC)=NO1 (stereo unspecified),-0.518
6,Cc1cc(C)nc(NS(=O)(=O)c2ccc(NC(=O)c3ccc(S(=O)(=O)N4CC(C)OC(C)C4)cc3)cc2)n1 (stereo unspecified),-0.605
7,Cc1noc2c1C(c1ccc(N(C)C)cc1)C1=C(CC(C)(C)CC1=O)N2 (stereo unspecified),-0.142
8,COc1ncnc2c1sc1nc(-c3ccccc3)c3c(c12)CCCC3,-0.0945
9,COc1ccc(Cl)cc1C(=O)CSc1nnnn1C1CCCC1,7.32 (active)
10,CCC(=O)c1ccc(N2CCCCCC2)c(F)c1,-0.499
11,S=C(N/N=C/c1ccc(Cl)cc1)N1CCOCC1,11.9 (active)
12,Cc1c(C)[n+](=O)c2c(n1[O-])CCC2,14.6 (active)
13,Cc1cc(NC(=O)c2cnccn2)no1,-0.0463
14,CCCNC(=O)C/C(C)=N/NC(=O)COc1ccc(C)cc1Br,-0.101
15,CC1CN(C2CC(C)(C)NC(C)(C)C2)CCC1=O (stereo unspecified),3.98 (active)
16,O=S(=O)(Nc1cccc2nsnc12)c1ccccc1,0.265
17,CCOC(=O)c1sc(NC(=O)COC(=O)c2ccco2)nc1C,0.0458
18,Cc1ccc(S(=O)(=O)Nc2ccc3c(c2)CCC3)cc1,-0.101
19,CN1CCN(C(=S)Nc2cccc(C(F)(F)F)c2)CC1,-0.213
20,FC(F)(F)c1cccc(NC(=S)NCc2ccccc2)c1,5.63 (active)
21,CCCn1c(NC(=S)Nc2ccccc2)nc2ccccc21,2.89
